Measured values: PubChem BioAssay
Active and inactive are the calls of the source.

How the values were obtained:
[1] = tested on: Plasmodium falciparum Sir2 (PF13_0152, Sir2A); test: Plasmodium falciparum Sir2A binding compounds – biochemical, small-molecule microarray, 635 nm fluorescence, primary screen (AID 1098); conditions: fluorescence 635 nm, higher = more signal;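 note: score merges spot fluorescence intensity with its signal-to-noise ratio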
[2] = probe aDKK1 binding to arrayed compounds – biochemical, biotinylated probe, 635/667 nm fluorescence, primary screen (AID 1099); conditions: small-molecule microarray, higher = more signal;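 note: score merges 667nm spot fluorescence with signal to noise across triplicate slides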
[3] = probe aCHRDL2 binding to arrayed compounds – biochemical, biotinylated probe, 635/667 nm fluorescence, primary screen (AID 1100); conditions: small-molecule microarray, higher = more signal
[4] = change in splice reporter luminescence, either direction, cell-based, HEK293, spliceosome inhibition project, primary screen (AID 1101); conditions: HEK293 splicing luciferase reporter, 24 h, higher = more signal, called active from +8 up or from −8 down;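 note: HEK293 cells carrying a splicing-competent luciferase reporter gene; test concentration not given here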
[5] = target: Fibroblast growth factor 10 (Homo sapiens) (UniProt O15520); test: compounds binding fibroblast growth factor 10 – biochemical, small-molecule microarray, 635 nm fluorescence, primary screen (AID 1102); conditions: FGF10 binding, fluorescence 635 nm, higher = more signal
Fibroblast growth factor 10 (Homo sapiens), sequence (O15520 whole entry, looked up): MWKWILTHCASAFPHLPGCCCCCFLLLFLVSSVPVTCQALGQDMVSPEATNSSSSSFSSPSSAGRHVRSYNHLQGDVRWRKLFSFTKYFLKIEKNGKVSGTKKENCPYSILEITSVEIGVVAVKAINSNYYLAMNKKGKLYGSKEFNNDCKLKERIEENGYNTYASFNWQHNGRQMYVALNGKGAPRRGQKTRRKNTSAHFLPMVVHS

[6] = tested on: glycogen synthase kinase-3 (GSK3A per assay name; protocol says GSK3B); test: compounds binding glycogen synthase kinase-3 – biochemical, small-molecule microarray, 635 nm fluorescence, GSK3A, primary screen (AID 1103); conditions: fluorescence 635 nm, higher = more signal; note: the record names both GSK3A and GSK3B
[7] = target: Epidermal growth factor receptor (Homo sapiens) (UniProt P00533); test: compounds binding epidermal growth factor receptor – biochemical, small-molecule microarray, 635 nm fluorescence, primary screen (AID 1104); conditions: EGFR binding, higher = more signal;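 note: score merges 667 nm emission intensity with spot signal to noise over triplicate slides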
Epidermal growth factor receptor (Homo sapiens), sequence (P00533 whole entry, looked up): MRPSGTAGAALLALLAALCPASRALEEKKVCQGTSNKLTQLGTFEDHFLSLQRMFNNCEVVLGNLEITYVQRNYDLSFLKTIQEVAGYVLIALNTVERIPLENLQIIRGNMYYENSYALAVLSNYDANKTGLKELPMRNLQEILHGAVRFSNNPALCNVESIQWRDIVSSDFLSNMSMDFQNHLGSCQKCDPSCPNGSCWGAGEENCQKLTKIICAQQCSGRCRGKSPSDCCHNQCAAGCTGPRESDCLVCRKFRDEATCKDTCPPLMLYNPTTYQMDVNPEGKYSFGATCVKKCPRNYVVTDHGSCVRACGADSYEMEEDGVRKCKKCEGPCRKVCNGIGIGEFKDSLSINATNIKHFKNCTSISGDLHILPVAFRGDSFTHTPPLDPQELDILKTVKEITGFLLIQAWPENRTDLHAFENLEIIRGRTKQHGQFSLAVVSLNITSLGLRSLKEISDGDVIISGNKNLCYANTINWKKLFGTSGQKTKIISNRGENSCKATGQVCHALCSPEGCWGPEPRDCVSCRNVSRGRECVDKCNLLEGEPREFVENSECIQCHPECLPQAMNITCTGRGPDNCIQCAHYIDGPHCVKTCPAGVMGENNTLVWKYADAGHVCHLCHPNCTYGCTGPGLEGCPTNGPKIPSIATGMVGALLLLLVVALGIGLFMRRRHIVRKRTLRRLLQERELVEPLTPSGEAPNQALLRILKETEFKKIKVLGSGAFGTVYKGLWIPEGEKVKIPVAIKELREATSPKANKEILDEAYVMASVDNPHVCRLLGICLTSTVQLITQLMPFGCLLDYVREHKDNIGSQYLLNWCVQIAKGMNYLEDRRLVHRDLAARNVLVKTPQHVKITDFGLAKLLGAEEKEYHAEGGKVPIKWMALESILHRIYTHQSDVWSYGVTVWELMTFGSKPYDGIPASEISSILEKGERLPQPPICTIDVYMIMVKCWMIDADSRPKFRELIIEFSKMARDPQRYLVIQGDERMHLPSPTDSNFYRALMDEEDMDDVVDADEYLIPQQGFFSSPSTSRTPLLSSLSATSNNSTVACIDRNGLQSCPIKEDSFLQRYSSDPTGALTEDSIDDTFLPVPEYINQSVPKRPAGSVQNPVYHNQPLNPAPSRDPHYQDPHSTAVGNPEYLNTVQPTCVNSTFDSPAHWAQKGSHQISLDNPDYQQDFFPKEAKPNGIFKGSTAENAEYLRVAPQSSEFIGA

[8] = target: Follistatin-related protein 3 (Homo sapiens) (UniProt O95633); test: compounds binding follistatin-related protein 3 – biochemical, small-molecule microarray, 635 nm fluorescence, primary screen (AID 1105); conditions: FSTL3 binding, higher = more signal;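 note: score merges emission near 667 nm and signal to noise per printed spot across three slides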
Follistatin-related protein 3 (Homo sapiens), sequence (O95633 whole entry, looked up): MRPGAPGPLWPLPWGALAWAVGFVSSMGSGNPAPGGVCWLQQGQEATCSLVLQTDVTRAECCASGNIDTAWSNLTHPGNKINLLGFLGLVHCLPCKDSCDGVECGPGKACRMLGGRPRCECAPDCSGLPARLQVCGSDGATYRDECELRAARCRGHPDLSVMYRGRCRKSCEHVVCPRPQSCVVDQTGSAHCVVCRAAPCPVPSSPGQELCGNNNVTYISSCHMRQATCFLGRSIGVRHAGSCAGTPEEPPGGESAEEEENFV

[9] = target: Dickkopf-related protein 1 (Homo sapiens) (UniProt O94907); test: small molecules binding DKK1 protein – biochemical, small-molecule microarray, 635 nm fluorescence scan, primary screen (AID 1106); conditions: higher = more signal;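 note: score merges emission near 667 nm with signal to noise over three replicate slides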
Dickkopf-related protein 1 (Homo sapiens), sequence (O94907 whole entry, looked up): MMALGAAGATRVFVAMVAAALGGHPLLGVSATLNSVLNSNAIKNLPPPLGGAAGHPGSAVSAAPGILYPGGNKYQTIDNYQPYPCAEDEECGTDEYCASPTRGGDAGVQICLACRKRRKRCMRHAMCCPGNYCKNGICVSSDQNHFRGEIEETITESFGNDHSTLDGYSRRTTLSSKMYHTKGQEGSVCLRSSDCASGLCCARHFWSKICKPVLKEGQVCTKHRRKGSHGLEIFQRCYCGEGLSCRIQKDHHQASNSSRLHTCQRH

[10] = tested on: Inhibin beta A chain (activin A); test: small molecules binding activin A – biochemical, small-molecule microarray, 635 nm fluorescence scan, primary screen (AID 1107); conditions: INHBA, higher = more signal;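 note: mouse activin A protein probed at 4.33 µg/mL on printed slides; score merges bound-protein fluorescence near 667 nm with spot signal-to-noise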
[11] = tested on: Human papillomavirus type 1a protein E7 (residues 44-93); test: small molecules binding HPV E7 44-93 – biochemical, small-molecule microarray, residues 44-93, 635 nm fluorescence, primary screen (AID 1108); conditions: fluorescence 635 nm, higher = more signal;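 note: E7 fragment applied at 1 µg/mL in TBST for 1 h at 4 C; score combines spot fluorescence with its signal to noise ratio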
[12] = hepatitis C replication reporter changes, two-sided – Huh7 cells, luciferase reporter, HCV replication inhibitor project, primary screen (AID 1109); conditions: Huh7 HCV replicon luciferase reporter, 48 h; higher = more signal;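 note: huh7 hepatoma cells harbouring a luciferase neomycin HCV replicon reporter; luciferase luminescence as measure of HCV replicon replication; test concentration not given here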
[13] = target: Left-right determination factor 2 (Homo sapiens) (UniProt O00292); test: small molecules binding LEFTY2 protein – biochemical, small-molecule microarray, 635 nm fluorescence scan, primary screen (AID 1110); conditions: higher = more signal
Left-right determination factor 2 (Homo sapiens), sequence (O00292 whole entry, looked up): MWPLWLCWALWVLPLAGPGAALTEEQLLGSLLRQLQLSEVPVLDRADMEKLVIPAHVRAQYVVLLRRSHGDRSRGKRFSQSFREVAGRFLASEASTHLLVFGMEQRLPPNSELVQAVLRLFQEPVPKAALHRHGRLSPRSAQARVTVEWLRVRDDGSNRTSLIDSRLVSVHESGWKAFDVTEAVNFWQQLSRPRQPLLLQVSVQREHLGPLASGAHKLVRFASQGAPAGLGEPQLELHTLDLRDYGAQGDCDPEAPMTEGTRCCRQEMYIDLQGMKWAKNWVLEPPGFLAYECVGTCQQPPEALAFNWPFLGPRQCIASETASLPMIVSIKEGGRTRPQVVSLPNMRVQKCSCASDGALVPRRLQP

[14] = target: Calmodulin-1 (Homo sapiens) (UniProt P0DP23); test: small molecules binding calmodulin-1 with EGTA – biochemical, small-molecule microarray, Cy5-labelled CALM1, profiling panel (AID 1111); conditions: Cy5-CALM1 binding fluorescence, higher = more signal;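 note: labelled calmodulin applied in Tris saline Tween buffer holding calcium plus EGTA and DTT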
[15] = target: Calmodulin-1 (Homo sapiens) (UniProt P0DP23); test: small molecules binding Ca-loaded calmodulin-1 – biochemical, small-molecule microarray, Cy5-labelled CALM1, plus calcium, artefact control for SMM control-protein annotation, profiling panel (AID 1112); conditions: Cy5-CALM1 binding fluorescence, higher = more signal;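 note: score merges spot fluorescence with signal to noise from triplicate slides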
[16] = probe aWnt5a binding to arrayed compounds – biochemical, biotinylated probe, 635/667 nm fluorescence, primary screen (AID 1113); conditions: small-molecule microarray, higher = more signal;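 note: score merges 667 nm fluorescence intensity with signal-to-noise per printed feature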
[17] = probe aShh binding to arrayed compounds – biochemical, biotinylated probe, 635/667 nm fluorescence, primary screen (AID 1114); conditions: small-molecule microarray, higher = more signal;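 note: probe is biotin-labelled aShh protein from a stem cell growth factor screen; measures binding of labelled protein to compounds printed on the slide; score merges feature fluorescence at 667 nm with signal-to-noise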
[18] = probe aNog binding to arrayed compounds – biochemical, biotinylated probe, 635/667 nm fluorescence, primary screen (AID 1115); conditions: small-molecule microarray, higher = more signal;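 note: probe is biotinylated aNog protein used at 0.15 µg/mL for 1 h at 4 C; z-score combines 667 nm fluorescence of each spot with its signal to noise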
[19] = target: Torsin-1A-interacting protein 1 (Homo sapiens) (UniProt Q5JTV8); test: compound microarray binding of lysate hLAP1 – cell lysate, small-molecule microarray, COS7 lysate, 635/667 nm fluorescence, primary screen (AID 1116); conditions: 635 nm fluorescence, higher = more signal
Torsin-1A-interacting protein 1 (Homo sapiens), sequence (Q5JTV8 whole entry, looked up): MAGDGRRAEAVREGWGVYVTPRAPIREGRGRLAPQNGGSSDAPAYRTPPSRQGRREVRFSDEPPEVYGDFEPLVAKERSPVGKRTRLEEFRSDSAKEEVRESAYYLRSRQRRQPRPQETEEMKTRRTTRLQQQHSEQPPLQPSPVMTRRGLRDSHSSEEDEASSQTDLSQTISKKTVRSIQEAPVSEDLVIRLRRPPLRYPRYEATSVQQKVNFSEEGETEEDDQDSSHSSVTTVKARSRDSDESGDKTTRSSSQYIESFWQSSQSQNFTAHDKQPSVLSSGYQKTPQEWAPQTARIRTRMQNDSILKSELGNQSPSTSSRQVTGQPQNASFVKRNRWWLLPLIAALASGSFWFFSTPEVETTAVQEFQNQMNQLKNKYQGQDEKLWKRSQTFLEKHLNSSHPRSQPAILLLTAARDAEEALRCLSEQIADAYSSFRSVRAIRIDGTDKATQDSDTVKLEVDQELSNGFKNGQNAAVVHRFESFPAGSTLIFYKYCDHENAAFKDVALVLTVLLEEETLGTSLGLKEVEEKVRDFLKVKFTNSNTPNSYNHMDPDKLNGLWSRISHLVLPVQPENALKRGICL

[20] = target: Alpha-bungarotoxin (Bungarus multicinctus) (UniProt P60615); test: compounds binding labelled alpha-BTX control protein – biochemical, small-molecule microarray, Alexa647 label, 635/667 nm fluorescence, artefact control for SMM control protein annotation, profiling panel (AID 1117); conditions: alpha-BTX-A647 binding fluorescence, higher = more signal
Alpha-bungarotoxin (Bungarus multicinctus), sequence (P60615 whole entry, looked up): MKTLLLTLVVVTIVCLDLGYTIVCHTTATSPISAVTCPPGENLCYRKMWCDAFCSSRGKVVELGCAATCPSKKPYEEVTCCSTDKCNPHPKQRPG

SMILES	composite z-score [1]	composite z-score [2]	composite z-score [3]	z-score [4]	composite z-score [5]	composite z-score [6]	composite z-score [7]	composite z-score [8]	composite z-score [9]	composite z-score [10]	composite z-score [11]	z-score [12]	composite z-score [13]	composite z-score [14]	composite z-score [15]	composite z-score [16]	composite z-score [17]	composite z-score [18]	composite z-score [19]	composite z-score [20]
C=C(/C(=C/C[C@H](OC(C)=O)c1ccccc1OCCO)c1cnc2ccccc2c1)C(C)C	1.55	0.955	-0.269	0.0118 (inactive)	0.53	0.311	-0.306	1.04	0.304	1.87	0.101	-2.42	-0.0274	0.361	-0.378	-0.034	0.184	-0.036	0.327	1.19
C=CCN1C(=O)[C@]2(O[C@H](CCn3cc([C@H](O)c4ccccc4)nn3)[C@@H]([Si](C)(C)c3ccc(OC)cc3)[C@@H]2C)c2cc(N3CCC3=O)ccc21	1.48	-0.29	0.224	-0.619 (inactive)	0.864	0.169	0.0043	0.306	0.815	0.619	1.34	-3.08	0.152	0.439	-0.022	-0.0685	0.0253	0.328	0.549	1.07
CC(C)N1C(=O)c2ccccc2[C@](C)(C(=O)NCCN2CCOCC2)[C@@H]1c1ccc(CO)cc1	0.24	-0.0879	0.987	0.0672 (inactive)	-0.499	-0.608	-1.13	-0.115	-0.75	0.503	0.416	-0.366	-1.03	-0.454	0.23	-0.139	-0.206	-0.213	0.143	0.0722
O=C1C[C@]2(c3ccc([N+](=O)[O-])cc3)C(=O)N(CC(F)(F)F)c3cc(CO)ccc3[C@H]2N1C1CCCCC1	-0.535	0.246	0.564	0.465 (inactive)	-0.431	-0.161	-1.1	-0.883	-0.906	0.23	-0.83	0.909	-1.34	-0.74	-0.624	-0.103	-0.221	-0.495	-0.555	-0.605
COc1ccccc1CN1C(=O)c2ccccc2[C@@H](C(=O)NC2CC2)[C@@H]1c1ccc(CO)cc1	0.743	0.667	0.556	0.0463 (inactive)	1.27	1.28	0.521	1.44	1.23	0.633	0.0772	-1.3	0.57	0.522	-0.779	-0.0512	0.257	-0.519	0.0469	1.3
C=C[C@H](C)[C@@H](OC(=O)Nc1ccc(OC)cc1)c1ccc(O)c2ccccc12	0.408	-0.398	-0.083	2.41 (inactive)	-0.117	-0.177	-0.568	0.386	0.209	0.722	-0.626	-3.43	-0.239	-0.582	-0.461	-0.178	0.318	0.152	0.534	-0.177
C=C(CC1([C@@H](NP(=O)(c2ccccc2)c2ccccc2)[C@H]2C[C@@H]2CCCC)CC1)c1ccccc1	0.339	0.786	0.994	-2.51 (inactive)	0.0431	0.014	0.243	0.438	0.104	0.705	1.23	-0.776	-0.0117	1.19	1.15	0.186	0.257	0.0585	1.17	0.598
CO[C@H]1O[C@H](CO)[C@@H](OC(=O)Nc2ccccc2)[C@H](OC(=O)Nc2ccccc2)[C@@H]1OC(=O)Nc1ccccc1	1.48	-0.136	-0.103	-1.29 (inactive)	1.44	1.3	1.12	1.11	0.439	0.0784	1.39	-1.93	0.179	0.928	-0.136	0.111	-0.0793	-0.541	0.835	0.796
COc1ccc([Si](C)(C)[C@H]2[C@H](CC(=O)N3Cc4ccccc4C[C@H]3CO)O[C@@]3(C(=O)N(Cc4cccc(N5CCC5=O)c4)c4ccccc43)[C@@H]2C)cc1	1.31	-0.293	-0.325	-0.205 (inactive)	1.05	0.716	1.19	1.42	1.26	0.962	1.37	-3.58	0.903	-0.293	-1.02	-0.0425	0.2	0.0308	0.626	-0.0509
C=CCNC(=O)[C@@H]1[C@H]2C(=O)O[C@H](c3ccccc3)[C@H](c3ccccc3)N2[C@H](c2ccc(OCCO)cc2)[C@@]12C(=O)Nc1ccc(C#CCC(C(=O)OC)C(=O)OC)cc12	1.7	0.264	0.171	-0.646 (inactive)	1.23	1.27	-0.122	0.753	0.335	0.614	0.637	-2.18	0.608	0.263	-0.224	0.105	0.147	0.914	1.19	1.8
C=C(COC)/C(=C/C[C@@H](OC(=O)c1ccncc1)c1ccc(CO)o1)c1cc(C(=O)OC)ccc1OC	1.2	0.0709	-0.623	0.804 (inactive)	1.47	1.15	1.06	1.48	1.27	1.03	1.4	-0.557	1.44	0.209	-0.708	0.0077	-0.138	-0.18	0.877	0.702
